Data: PubChem BioAssay AID588689 (Southern Research Specialized Biocontainment Screening …, 2011)
Screen size: about 340,000 compounds; about 1,000 (0.29%) were called active. Rule as the data show it: inconclusive = inhibition above about 29% without an active follow-up result; inactive = below that. A selection follows. Potency and affinity values are given separately.

These molecules were tested against Genome polyprotein (Dengue virus type 2 (strain 16681-PDK53)) (UniProt P29991) (assay: flavivirus cap methylation enzyme inhibition – biochemical, confirmation dose response, primary screen (AID 588689)). Settings: Dengue-2 NS5 methyltransferase capping enzyme assay, at 25 µM, active compounds read high.
Chain of Genome polyprotein (Dengue virus type 2 (strain 16681-PDK53)) (P29991 whole entry, looked up): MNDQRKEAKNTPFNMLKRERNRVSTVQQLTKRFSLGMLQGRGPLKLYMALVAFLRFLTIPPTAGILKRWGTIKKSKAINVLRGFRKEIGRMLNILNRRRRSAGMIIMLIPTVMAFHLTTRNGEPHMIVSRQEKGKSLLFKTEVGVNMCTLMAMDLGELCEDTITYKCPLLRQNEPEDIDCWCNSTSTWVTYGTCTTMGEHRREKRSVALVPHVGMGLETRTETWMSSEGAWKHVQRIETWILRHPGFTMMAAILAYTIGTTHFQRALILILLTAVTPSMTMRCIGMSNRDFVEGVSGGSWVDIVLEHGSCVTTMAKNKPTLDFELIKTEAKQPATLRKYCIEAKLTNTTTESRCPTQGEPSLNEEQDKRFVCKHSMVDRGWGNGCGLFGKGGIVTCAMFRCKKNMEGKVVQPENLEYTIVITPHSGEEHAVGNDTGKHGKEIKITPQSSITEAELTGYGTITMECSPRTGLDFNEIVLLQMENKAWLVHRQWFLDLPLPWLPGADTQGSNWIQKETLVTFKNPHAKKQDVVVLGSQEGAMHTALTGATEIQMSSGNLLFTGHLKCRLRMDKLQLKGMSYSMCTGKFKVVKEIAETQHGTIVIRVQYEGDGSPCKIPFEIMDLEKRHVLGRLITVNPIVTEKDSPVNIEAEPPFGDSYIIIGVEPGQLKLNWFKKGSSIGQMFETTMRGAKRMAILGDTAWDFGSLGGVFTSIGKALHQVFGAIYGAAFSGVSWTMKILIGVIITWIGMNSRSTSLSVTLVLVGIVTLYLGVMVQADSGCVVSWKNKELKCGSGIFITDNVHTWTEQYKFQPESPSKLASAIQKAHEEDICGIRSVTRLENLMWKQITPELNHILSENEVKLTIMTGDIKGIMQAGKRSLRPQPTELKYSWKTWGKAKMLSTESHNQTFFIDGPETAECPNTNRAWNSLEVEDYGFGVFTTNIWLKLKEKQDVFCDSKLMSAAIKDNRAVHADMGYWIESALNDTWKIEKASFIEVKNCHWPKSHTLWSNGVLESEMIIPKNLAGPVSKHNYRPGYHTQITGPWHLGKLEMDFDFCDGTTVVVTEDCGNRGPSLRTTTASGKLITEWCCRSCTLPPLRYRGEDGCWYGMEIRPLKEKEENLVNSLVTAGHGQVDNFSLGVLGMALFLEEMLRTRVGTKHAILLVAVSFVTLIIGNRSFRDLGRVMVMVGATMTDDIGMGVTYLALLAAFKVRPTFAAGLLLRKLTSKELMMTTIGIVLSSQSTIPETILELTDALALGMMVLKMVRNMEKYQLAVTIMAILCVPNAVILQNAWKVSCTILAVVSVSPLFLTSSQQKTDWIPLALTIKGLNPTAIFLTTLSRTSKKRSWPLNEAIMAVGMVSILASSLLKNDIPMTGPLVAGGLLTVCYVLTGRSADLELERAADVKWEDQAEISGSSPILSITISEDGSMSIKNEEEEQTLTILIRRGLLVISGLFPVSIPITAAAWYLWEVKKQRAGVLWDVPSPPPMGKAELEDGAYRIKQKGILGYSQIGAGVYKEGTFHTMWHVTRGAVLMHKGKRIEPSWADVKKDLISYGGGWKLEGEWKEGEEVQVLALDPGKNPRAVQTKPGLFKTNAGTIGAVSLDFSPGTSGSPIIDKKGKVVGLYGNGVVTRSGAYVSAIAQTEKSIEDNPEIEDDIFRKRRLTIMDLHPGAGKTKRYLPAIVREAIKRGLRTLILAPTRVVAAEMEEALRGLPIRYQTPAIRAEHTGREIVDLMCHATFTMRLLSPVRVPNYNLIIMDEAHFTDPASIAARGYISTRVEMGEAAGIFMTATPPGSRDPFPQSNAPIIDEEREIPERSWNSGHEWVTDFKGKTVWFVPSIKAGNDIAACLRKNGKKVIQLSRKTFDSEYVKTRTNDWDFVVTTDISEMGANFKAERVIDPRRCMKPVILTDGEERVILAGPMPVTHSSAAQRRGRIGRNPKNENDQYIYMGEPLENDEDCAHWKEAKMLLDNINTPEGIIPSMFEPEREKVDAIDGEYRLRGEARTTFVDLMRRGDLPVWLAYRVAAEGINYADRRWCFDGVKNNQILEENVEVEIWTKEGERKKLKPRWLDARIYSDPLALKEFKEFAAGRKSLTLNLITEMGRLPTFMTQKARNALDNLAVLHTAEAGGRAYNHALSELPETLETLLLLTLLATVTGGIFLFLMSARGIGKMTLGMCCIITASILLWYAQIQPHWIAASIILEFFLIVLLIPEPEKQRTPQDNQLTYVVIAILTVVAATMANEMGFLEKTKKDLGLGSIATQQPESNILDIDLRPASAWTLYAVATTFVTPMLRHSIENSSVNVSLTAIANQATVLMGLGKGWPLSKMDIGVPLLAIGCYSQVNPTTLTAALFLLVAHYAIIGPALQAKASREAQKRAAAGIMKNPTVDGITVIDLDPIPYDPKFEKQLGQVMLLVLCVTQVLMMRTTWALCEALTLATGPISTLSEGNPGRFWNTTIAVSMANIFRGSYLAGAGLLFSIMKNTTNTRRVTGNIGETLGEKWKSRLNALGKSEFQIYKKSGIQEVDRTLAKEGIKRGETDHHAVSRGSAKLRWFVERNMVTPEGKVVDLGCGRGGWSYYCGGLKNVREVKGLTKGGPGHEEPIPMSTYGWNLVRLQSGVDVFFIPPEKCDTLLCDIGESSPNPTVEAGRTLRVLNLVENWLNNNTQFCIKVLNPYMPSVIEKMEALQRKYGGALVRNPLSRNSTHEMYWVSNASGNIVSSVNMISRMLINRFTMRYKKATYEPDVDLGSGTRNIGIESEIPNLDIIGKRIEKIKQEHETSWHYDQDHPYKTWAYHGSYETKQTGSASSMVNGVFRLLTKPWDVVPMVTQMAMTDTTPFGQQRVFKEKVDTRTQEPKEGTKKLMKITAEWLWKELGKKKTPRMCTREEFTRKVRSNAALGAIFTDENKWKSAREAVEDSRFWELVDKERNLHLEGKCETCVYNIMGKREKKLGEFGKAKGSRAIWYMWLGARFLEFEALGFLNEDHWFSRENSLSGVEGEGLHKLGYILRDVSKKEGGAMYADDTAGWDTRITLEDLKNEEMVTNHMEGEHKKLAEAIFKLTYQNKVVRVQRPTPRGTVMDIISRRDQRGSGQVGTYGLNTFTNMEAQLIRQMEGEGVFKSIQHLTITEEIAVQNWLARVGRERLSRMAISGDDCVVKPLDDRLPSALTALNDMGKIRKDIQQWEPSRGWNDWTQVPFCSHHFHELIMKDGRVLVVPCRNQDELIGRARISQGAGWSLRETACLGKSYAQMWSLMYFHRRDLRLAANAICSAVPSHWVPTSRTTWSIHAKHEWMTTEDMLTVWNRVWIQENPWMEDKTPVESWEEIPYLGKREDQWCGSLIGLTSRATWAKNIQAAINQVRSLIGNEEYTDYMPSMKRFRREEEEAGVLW

inhibition, inactive:
CCCCOc1ccc(-c2cnc3ccccc3n2)cc1 1.6%, Cc1cc(N2CCC(C(=O)NCC3CC3)CC2)nc(-c2ccccc2)n1 -10.6%, COC(=O)N(C)C[C@H]1OCc2cnnn2CCCC(=O)N([C@@H](C)CO)C[C@@H]1C 0%, CC1=NOC(=O)/C1=C\c1ccc(-c2ccc(Br)cc2)o1 24.5%, CC1(C)OC(=O)C(=Cc2ccc(-c3ccc(Cl)c(C(=O)O)c3)o2)C(=O)O1 -35.6%, CC1=NOC(=O)/C1=C/c1ccc(-c2ccc(Cl)cc2)o1 19%, CC1=NOC(=O)/C1=C\c1ccc(-c2ccccc2Br)o1 3.96%, CC(C)N1C(=O)S/C(=C\c2ccc(-c3ccc(Cl)c(C(=O)O)c3)o2)C1=O 9.54%, CC1=NOC(=O)/C1=C\c1ccc(-c2cccc(Cl)c2)o1 6.14%, CC(=O)N(c1ccccc1)c1nc2ccccc2s1 -3.1%, O=C(CNCc1ccccc1Cl)Nc1ccc(C(=O)N2CCCCC2)cc1 -14.1%, CNC(=O)c1ccsc1NC(=O)CS(=O)(=O)c1ccc(F)cc1 -0.55%, CCN1CCN(CCCN(Cc2ccco2)C(=S)Nc2cccc(Cl)c2C)CC1 5.26%, Nc1cc(=O)[nH]c(SCC(=O)Nc2cccnc2Cl)n1 11.6%, COc1cccc(/C=C2\CCc3ccccc3C2=O)c1 1.96%, N#C/C(=C\c1cccc(OC(=O)c2cccs2)c1)C(N)=O -25%, COc1cc(C=C2C(=O)c3ccccc3C2=O)cc(OC)c1 18%, O=C1OC(c2ccccc2)=N/C1=C/c1cccc(OC(=O)c2cccs2)c1 6.35%, Cc1cc(/C=C2\C(=O)NN(c3ccccc3)C2=O)c(C)n1-c1ccccc1O 2.89%, COc1cc(/C=C2/C(=O)NN(c3ccccc3)C2=O)cc(Br)c1O -40.3%, O=C1NN(c2ccc(Br)cc2)C(=O)/C1=C\c1ccc(O)cc1O -25.4%, COc1ccc(-n2c(C)cc(/C=C3\C(=O)NN(c4ccccc4)C3=O)c2C)cc1 3.87%, COc1cccc(/C=C2/NC(=O)N(CC(=O)Nc3ccc(C)cc3)C2=O)c1OCc1cccc(C(=O)O)c1 -3.96%, Cc1ccc2nc(-c3ccccc3)cc(C(=O)N3CCc4ccccc4C3)c2c1 -5.47%, NC(N)=N/N=C/c1ccc(OCc2ccccc2Cl)cc1 -0.7%, Cc1ccc(-c2nc3c(c(=O)c4ccccc4n3C)c(=O)n2-c2ccc(F)cc2)cc1 0.78%
